Data as given in the supplement of paper PMC11732987, “Enantioselective OTUD7B fragment discovery through chemoproteomics screening and high-throughput optimisation” (Communications Chemistry, 2025).

Tests used:
Test in all cases: log2 ratio of Biotin-Ahx-Ub-VS probe labelling (fragment/DMSO); higher = less target engagement (more negative = stronger competition), active = hit call of the paper (q ≤ 0.05, log2 ratio ≤ -1)
Details in all cases: compound concentration: 200 uM; treatment time: 3 h
OTUD6B = biological target: T1, OTUD6B (UniProt Q8N6M0)
T1 sequence (whole entry): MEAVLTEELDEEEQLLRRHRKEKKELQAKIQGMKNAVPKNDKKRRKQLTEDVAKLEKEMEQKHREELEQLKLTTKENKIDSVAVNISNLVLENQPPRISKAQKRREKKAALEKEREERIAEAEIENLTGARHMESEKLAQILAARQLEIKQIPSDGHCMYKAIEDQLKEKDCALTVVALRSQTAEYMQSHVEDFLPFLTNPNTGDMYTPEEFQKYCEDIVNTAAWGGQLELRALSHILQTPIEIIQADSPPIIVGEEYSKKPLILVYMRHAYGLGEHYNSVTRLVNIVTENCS
Outline: (§1)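 Global-median-normalised Spectronaut label-free quantities were compared by unpaired t-test, and values are average log2 ratios of fragment over vehicle. Only proteins with ≥2 unique peptides were used. HEK293T lysate (495 µg per sample) was treated in triplicate with fragment at 200 µM or vehicle for 3 h and then with Biotin-Ahx-Ub-VS at 0.5 µM final for 1 h. Labelled DUBs were then NeutrAvidin-enriched, digested with LysC and trypsin, and run by diaPASEF LC-MS/MS.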

OTUD7B = biological target: T2, OTUD7B (UniProt Q6GQQ9)
T2 sequence (whole entry): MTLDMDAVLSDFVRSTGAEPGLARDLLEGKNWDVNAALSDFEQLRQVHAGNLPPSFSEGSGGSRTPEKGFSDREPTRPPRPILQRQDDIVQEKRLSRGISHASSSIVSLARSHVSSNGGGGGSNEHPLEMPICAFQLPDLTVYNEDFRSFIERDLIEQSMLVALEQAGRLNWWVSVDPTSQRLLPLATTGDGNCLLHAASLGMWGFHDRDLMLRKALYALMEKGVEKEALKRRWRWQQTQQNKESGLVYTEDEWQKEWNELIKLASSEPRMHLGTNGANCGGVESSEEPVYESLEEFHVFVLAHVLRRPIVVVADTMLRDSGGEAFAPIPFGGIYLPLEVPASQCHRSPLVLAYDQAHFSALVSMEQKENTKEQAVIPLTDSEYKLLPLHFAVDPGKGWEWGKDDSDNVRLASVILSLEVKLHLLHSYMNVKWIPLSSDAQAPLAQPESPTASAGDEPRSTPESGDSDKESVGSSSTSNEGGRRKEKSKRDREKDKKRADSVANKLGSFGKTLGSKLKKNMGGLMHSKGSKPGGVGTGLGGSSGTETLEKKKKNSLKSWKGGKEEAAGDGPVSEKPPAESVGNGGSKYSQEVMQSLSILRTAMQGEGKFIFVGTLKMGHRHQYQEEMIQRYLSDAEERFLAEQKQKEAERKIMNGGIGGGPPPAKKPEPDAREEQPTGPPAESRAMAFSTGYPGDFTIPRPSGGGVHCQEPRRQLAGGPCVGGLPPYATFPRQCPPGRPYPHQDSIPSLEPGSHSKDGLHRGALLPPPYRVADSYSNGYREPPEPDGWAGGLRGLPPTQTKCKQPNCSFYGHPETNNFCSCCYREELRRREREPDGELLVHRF
Outline: as §1

PRPF8 = PRPF8 (UniProt Q6P2Q9)
Outline: as §1

PSMD7 = biological target: T3, PSMD7 (UniProt P51665)
T3 sequence (whole entry): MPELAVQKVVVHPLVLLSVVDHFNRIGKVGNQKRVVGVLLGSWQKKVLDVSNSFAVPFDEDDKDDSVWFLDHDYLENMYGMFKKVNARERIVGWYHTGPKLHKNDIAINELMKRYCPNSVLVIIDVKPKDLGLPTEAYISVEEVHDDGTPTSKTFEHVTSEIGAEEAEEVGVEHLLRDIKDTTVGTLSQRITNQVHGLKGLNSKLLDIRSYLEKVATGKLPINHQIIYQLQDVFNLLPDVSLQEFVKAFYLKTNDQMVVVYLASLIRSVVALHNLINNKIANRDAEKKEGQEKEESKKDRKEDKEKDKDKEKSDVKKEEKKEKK
Outline: as §1

UCHL1 = UCHL1 (UniProt P09936)
Chain of UCHL1 (P09936 whole entry, looked up): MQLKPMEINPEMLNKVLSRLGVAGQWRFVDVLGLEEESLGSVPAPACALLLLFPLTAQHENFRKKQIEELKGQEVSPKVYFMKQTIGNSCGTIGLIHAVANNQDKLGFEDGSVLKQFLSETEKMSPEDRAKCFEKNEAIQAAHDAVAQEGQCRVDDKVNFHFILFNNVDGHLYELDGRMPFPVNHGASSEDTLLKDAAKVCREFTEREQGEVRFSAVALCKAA
Outline: as §1

UCHL3 = biological target: T4, UCHL3 (UniProt P15374)
T4 sequence (whole entry): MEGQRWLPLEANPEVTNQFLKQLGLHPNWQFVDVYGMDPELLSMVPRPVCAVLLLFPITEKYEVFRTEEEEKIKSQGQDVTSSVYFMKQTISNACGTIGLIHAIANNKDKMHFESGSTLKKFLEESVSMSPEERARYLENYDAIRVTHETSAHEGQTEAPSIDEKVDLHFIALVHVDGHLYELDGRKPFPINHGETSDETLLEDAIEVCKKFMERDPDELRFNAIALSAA
Outline: as §1

UCHL5 = biological target: T5, UCHL5 (UniProt Q9Y5K5)
T5 sequence (whole entry): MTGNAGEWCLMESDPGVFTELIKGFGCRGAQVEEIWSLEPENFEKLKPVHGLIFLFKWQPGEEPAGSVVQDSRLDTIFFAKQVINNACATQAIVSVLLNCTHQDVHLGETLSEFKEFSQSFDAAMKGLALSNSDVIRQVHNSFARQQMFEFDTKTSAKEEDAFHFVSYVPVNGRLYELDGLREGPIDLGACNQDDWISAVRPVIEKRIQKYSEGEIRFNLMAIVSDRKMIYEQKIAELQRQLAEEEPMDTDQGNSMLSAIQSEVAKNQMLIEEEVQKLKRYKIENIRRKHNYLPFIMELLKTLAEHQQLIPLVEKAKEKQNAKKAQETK
Outline: as §1

USP10 = USP10 (UniProt Q14694)
Chain of USP10 (Q14694 whole entry): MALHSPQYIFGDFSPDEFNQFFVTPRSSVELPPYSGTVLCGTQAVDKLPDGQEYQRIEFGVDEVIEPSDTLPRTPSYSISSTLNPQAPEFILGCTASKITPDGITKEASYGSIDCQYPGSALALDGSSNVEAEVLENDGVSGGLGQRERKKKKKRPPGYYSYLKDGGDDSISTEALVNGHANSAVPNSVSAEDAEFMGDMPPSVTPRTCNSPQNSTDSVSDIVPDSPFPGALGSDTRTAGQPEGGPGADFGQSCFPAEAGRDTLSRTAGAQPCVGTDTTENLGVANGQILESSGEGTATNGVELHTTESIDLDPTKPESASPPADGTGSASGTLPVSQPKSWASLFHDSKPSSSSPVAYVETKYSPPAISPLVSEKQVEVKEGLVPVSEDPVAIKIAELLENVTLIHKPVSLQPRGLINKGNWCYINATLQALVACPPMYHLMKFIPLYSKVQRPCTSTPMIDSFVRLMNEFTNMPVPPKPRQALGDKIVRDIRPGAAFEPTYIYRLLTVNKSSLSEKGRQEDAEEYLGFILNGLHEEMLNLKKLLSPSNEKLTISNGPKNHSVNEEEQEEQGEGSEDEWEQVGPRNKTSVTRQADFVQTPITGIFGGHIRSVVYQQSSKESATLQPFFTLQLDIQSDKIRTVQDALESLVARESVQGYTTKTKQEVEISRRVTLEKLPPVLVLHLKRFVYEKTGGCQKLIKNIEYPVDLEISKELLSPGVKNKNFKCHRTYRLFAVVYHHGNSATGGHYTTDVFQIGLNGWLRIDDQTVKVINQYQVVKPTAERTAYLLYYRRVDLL
Outline: as §1

USP15 = biological target: T6, USP15 (UniProt Q9Y4E8)
T6 sequence (whole entry): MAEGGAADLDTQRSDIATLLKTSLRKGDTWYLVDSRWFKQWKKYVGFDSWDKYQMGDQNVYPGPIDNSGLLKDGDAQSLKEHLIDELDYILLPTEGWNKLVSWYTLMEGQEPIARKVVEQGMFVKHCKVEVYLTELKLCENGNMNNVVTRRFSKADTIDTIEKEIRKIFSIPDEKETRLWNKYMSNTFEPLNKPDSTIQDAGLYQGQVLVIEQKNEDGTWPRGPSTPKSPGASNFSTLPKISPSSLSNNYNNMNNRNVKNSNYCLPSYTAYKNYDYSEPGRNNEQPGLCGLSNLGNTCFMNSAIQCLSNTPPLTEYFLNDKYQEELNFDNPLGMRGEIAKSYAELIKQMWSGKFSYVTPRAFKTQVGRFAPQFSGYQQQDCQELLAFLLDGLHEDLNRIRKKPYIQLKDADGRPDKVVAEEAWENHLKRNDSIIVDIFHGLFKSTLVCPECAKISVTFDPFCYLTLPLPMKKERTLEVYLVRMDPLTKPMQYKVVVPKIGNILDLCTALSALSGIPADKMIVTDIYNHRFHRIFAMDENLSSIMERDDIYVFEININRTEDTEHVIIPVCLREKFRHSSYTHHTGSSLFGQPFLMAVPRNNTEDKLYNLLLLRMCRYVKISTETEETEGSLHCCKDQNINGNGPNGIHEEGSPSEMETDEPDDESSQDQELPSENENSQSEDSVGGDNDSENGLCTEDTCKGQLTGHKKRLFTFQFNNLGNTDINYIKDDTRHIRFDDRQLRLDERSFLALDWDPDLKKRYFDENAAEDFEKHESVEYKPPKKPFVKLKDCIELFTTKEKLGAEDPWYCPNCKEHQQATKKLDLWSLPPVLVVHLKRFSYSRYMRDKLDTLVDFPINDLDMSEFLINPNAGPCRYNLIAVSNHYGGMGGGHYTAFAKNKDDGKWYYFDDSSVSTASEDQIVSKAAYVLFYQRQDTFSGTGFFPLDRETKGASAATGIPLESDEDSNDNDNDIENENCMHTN
Outline: as §1

Measured: log2 ratio of Biotin-Ahx-Ub-VS probe labelling

Cc1ccc(CC(NC(=O)CCl)c2ccccn2)cc1.Cl (centres undefined)
inactive: OTUD6B 0.0158 | OTUD7B -0.295 | PRPF8 0.0556 | PSMD7 -0.125 | UCHL1 -0.621 | UCHL3 0.459 | UCHL5 0.179 | USP10 -0.00276 | USP15 0.0178
